Measurements reported in PubChem BioAssay AID2783 (National Center for Advancing Translational Sciences (NCATS), 2010).
Results filed as inconclusive are left out. Active and inactive are the calls of the source. Calls come from the whole dose curve; as a rule, active = well fitted inhibition curve with a large enough effect in the polarisation, with a control signal flat (not every such curve was filed as active); inconclusive = small, poorly fitted or top-dose-only effect, or effect the other way, or a change in a side signal; inactive = no such curve, though single readings can be large or run the other way; the % refers to the polarisation.

molecular target: Menin (Homo sapiens) (UniProt O00255); experiment: Confirmation of Inhibitors Targeting the Menin-MLL Interaction in MLL Related Leukemias: Competition With Fluorescein Labeled MLL-derived Peptide; settings: Fluorescence polarization, fluorescein-MLL peptide displacement from menin; series mostly up to 100 µM
Sequence (O00255 whole entry, looked up): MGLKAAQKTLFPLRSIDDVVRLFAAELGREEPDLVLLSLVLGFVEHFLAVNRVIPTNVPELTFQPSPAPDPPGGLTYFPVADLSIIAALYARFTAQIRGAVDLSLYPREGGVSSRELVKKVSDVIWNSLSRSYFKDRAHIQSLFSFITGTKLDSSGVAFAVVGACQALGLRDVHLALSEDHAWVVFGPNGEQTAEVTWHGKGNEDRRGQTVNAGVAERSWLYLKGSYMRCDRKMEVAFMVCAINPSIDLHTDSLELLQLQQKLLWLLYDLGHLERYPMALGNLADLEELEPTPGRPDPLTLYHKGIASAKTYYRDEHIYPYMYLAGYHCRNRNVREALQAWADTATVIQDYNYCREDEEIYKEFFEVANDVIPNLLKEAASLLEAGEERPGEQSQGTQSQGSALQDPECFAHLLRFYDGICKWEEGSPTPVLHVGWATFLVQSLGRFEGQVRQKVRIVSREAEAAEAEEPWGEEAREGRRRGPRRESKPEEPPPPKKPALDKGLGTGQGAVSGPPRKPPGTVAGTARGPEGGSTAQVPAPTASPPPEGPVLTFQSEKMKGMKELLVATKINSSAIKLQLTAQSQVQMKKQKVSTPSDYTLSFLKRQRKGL

Compound	outcome
Oc1ccc(Nc2ncnc3c2oc2ccccc23)cc1	inactive
CCCOc1ccc(C(=O)N2CCN(Cc3ccc4c(c3)OCO4)CC2)cc1	inactive
CN1[C@H](CC(=O)c2ccccc2)CCC[C@H]1C[C@@H](O)c1ccccc1	inactive
O=C1NC(=S)N/C1=C/c1ccc2ccccc2c1	inactive
Cc1ccc(NC(=O)C(C)N2C(=O)c3ccccc3C2=O)c(C)c1 (centres undefined)	inactive
CC(c1ccncn1)N(C)Cc1nc(-c2ccc(C(F)(F)F)cc2)no1 (centres undefined)	inactive
COC(CSc1nc(N)c2c3c(sc2n1)CN(C)CC3)OC	inactive
CN(CCOc1ccc(Cl)cc1)CC(O)c1ccccc1 (centres undefined)	inactive
O=C(NC(=S)Nc1nc(-c2ccc(Br)cc2)cs1)c1cccnc1	inactive
Cc1ccc(NC(=O)CN(C)C(=O)COc2cccc3cccnc23)cc1	inactive
Cc1cc2ncn(-c3ncnc4sc5c(c34)CCC(C)C5)c2cc1C (centres undefined)	inactive
CCc1ccc(CNC(=O)CCS(=O)(=O)Cc2ccccc2F)cc1	inactive
CCOc1cc(C(c2c(C)[nH][nH]c2=O)c2c(C)[nH][nH]c2=O)cc(Br)c1OC	inactive
N=c1oc2ccccc2cc1-c1nc(-c2ccc(Cl)cc2)cs1	inactive
O=C(Nc1nnc(-c2ccccc2SCc2ccccc2)s1)Nc1ccccc1F	inactive
CCc1oc2ccccc2c1C(=O)c1cc(Br)c(O)c(Br)c1	inactive
COc1ccc(/C=C(\C#N)C(=O)NCc2ccccc2)cc1	inactive
O=C(Nc1nccs1)C(Br)C(Br)c1ccccc1 (centres undefined)	inactive
Cc1nc2oc3c(NCC4CCCO4)ncnc3c2c2c1COC(C)(C)C2 (centres undefined)	inactive
